Data from PubChem BioAssay (EPA / NIEHS).
Where “and” joins values, the source holds several entries; their conditions need not be identical. Equal values may be shown once. Some compounds were tested as several samples or in several runs, with calls that do not always agree. Calls of active or inactive are those of the source. The calls were made as follows: active = hit-call score of the fitted dose curve at least 0.9, where 1 is the maximum; inactive = score below 0.9.

Assays:
[1] = read-out: Tissue Factor, F3 (gene 2152); test: BSK_CASM3C_TissueFactor: BioMAP Diversity Plus: CASM3C Assay for Tissue Factor Biomarker Activity (AID 2283052); settings: primary human coronary artery smooth muscle cells; actives raise or lower the signal;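 also: cell surface tissue factor protein level read by ELISA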
[2] = read-out: Interferon-gamma inducible Protein 10 (IP10), CXCL10 (gene 3627); test: BSK_hDFCGF_IP10: BioMAP Diversity Plus: hDFCGF Assay for Interferon-gamma inducible Protein 10 (IP10) Biomarker Activity (AID 2283053); settings: primary human foreskin fibroblasts; actives raise or lower the signal
How it was run: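 Primary foreskin fibroblasts, human; 24 h compound exposure; IP-10 by ELISA; bidirectional fit vs DMSO.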

[3] = read-out: Urokinase-type plasminogen activator receptor (uPAR), PLAUR (gene 5329); test: BSK_CASM3C_uPAR: BioMAP Diversity Plus: CASM3C Assay for Urokinase-type plasminogen activator receptor (uPAR) Biomarker Activity (AID 2283054); settings: primary human coronary artery smooth muscle cells; actives raise or lower the signal;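 also: cell-surface uPAR protein level quantified by ELISA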
[4] = read-out: Vascular cell adhesion molecule 1 (VCAM1), VCAM1 (gene 7412); test: BSK_CASM3C_VCAM1: BioMAP Diversity Plus: CASM3C Assay for Vascular cell adhesion molecule 1 (VCAM1) Biomarker Activity (AID 2283055); settings: primary human coronary artery smooth muscle cells; actives raise or lower the signal;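 also: VCAM-1 protein level quantified by ELISA on the cells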
[5] = read-out: Epidermal growth factor receptor (EGFR), EGFR (gene 1956); test: BSK_hDFCGF_EGFR: BioMAP Diversity Plus: hDFCGF Assay for Epidermal growth factor receptor (EGFR) Biomarker Activity (AID 2283057); settings: primary human foreskin fibroblasts; actives raise or lower the signal
How it was run: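 hDFCGF system, primary human foreskin fibroblasts; compound 24 h; EGFR measured by ELISA; DMSO = negative control/baseline; bidirectional fitting.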

[6] = read-out: Interleukin-8 (IL8), CXCL8 (gene 3576); test: BSK_hDFCGF_IL8: BioMAP Diversity Plus: hDFCGF Assay for Interleukin-8 (IL8) Biomarker Activity (AID 2283058); settings: primary human foreskin fibroblasts; actives raise or lower the signal
How it was run: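 hDFCGF human dermal fibroblasts; 24 h chemical exposure; IL-8 by ELISA; bidirectional curve fit vs DMSO baseline; gain or loss of signal scored.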

[7] = BSK_hDFCGF_Proliferation: Cell Proliferation Assessment in the BioMAP Diversity Plus: hDFCGF Assay (AID 2283059); settings: primary human foreskin fibroblasts;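 also: curves fitted for both rise and fall of signal versus DMSO baseline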
How it was run: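 This proliferation readout used SRB total-protein staining of human foreskin fibroblasts […], normalized to DMSO with bidirectional curve fitting.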

[8] = read-out: Macrophage colony-stimulating factor (MCSF), CSF1 (gene 1435); test: BSK_hDFCGF_MCSF: BioMAP Diversity Plus: hDFCGF Assay for Macrophage colony-stimulating factor (MCSF) Biomarker Activity (AID 2283060); settings: primary human foreskin fibroblasts; actives raise or lower the signal
How it was run: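 Human foreskin primary fibroblasts were treated with test chemical for 24 h, and M-CSF was then measured by ELISA. Data were fitted bidirectionally against DMSO as the negative control and activity baseline.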

[9] = BSK_hDFCGF_SRB: Viability Assessment in the BioMAP Diversity Plus: hDFCGF Assay (AID 2283061); settings: primary human foreskin fibroblasts;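 also: cells exposed to compound for 24 h before the read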
How it was run: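 Human foreskin primary fibroblasts were treated with compound and assessed 24 h after dosing. Total protein was measured by sulforhodamine B staining (0.1% SRB after 10% TCA fixation, 560 nm read) as a cytotoxicity marker, with bidirectional fitting against DMSO baseline.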

[10] = read-out: Collagen III, COL3A1 (gene 1281); test: BSK_hDFCGF_CollagenIII: BioMAP Diversity Plus: hDFCGF Assay for Collagen III Biomarker Activity (AID 2283056); settings: primary human foreskin fibroblasts; actives raise or lower the signal
How it was run: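 Human foreskin primary fibroblasts were exposed to test chemicals for 24 h, after which collagen III was quantified by ELISA. Activity was fitted bidirectionally against DMSO as negative control and baseline.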

Measured: AC50

COc1cccc(O)c1
not listed: [10]
inactive: all other assays above

CCCCCCCCCCCCOS(=O)(=O)O
inactive: [1] | [3] | [4] | [6]
active: [2] 26.3 µM | [5] 20 µM | [8] 30.9 µM | [9] 28 µM

CCCCCCCCCCCCCCC
not listed: [2]
inactive: all other assays above

Oc1c(Cl)cc(Cl)cc1Sc1cc(Cl)cc(Cl)c1O
active: [2] 1.66 µM and 1.94 µM | [3] 20 µM and 18.3 µM | [4] 20 µM and 12.7 µM | [5] 0.236 µM | [6] 4.43 µM and 4.46 µM | [8] 1.46 µM and 1.59 µM | [9] 1.67 µM and 1.78 µM
inactive: [1] | [5]

Cc1[nH]nc2c1N=C(c1ccccc1Cl)c1cc([N+](=O)[O-])ccc1N2
active: [4] 9.37 µM | [5] 20 µM | [7] 187 nM
not listed: [10]
inactive: all other assays above

CCOC(=O)CN[C@@H](C(=O)N1CC[C@H]1C(=O)NCc1ccc(/C(N)=N/O)cc1)C1CCCCC1
not listed: [2] | [7]
inactive: all other assays above

CC(=O)Nc1ccc(O)cc1
inactive: all assays above

CN(CCO)S(=O)(=O)C(F)(F)C(F)(F)C(F)(F)C(F)(F)C(F)(F)C(F)(F)C(F)(F)C(F)(F)F
inactive: [1] | [3] | [4] | [5] | [6] | [7] | [8] | [9]
active: [8] 0.0414 µM

CCCCc1oc2ccccc2c1C(=O)c1cc(I)c(OCCN(CC)CC)c(I)c1
active: [1] 24 µM | [2] 8.78 µM | [3] 13.7 µM | [4] 25.3 µM | [6] 10.3 µM | [8] 6.99 µM | [9] 4.64 µM
inactive: [5]

CN(C)CCOC(c1ccccc1)c1ccccc1
active: [2] 33.6 µM
not listed: [7] | [8] | [10]
inactive: all other assays above

C=CC(=C)CC/C=C(\C)CCC=C(C)C
active: [10] 3.62 µM
not listed: [7]
inactive: all other assays above

Cc1ccc(N=Nc2c(O)ccc3ccccc23)c(C)c1
active: [2] 10 µM | [8] 10 µM
not listed: [10]
inactive: all other assays above

C=CC(=O)OCCC(F)(F)C(F)(F)C(F)(F)C(F)(F)C(F)(F)C(F)(F)C(F)(F)C(F)(F)F
not listed: [2] | [7]
inactive: all other assays above

Oc1cc2ccccc2cc1O
not listed: [7] | [10]
inactive: all other assays above

C=COC(=O)C(C)(C)CCCCCC
active: [1] 20 µM | [2] 35 µM | [3] 20 µM | [4] 33.2 µM | [10] 31.2 µM | [6] 31 µM | [8] 35 µM | [9] 37.5 µM
inactive: [5]

O=P(O)(O)CCC(F)(F)C(F)(F)C(F)(F)C(F)(F)C(F)(F)C(F)(F)C(F)(F)C(F)(F)F
inactive: [1] | [2] | [3] | [4] | [5] | [6] | [8] | [9]
active: [5] 29 µM

O=C(CC(=O)C(F)(F)C(F)(F)C(F)(F)F)c1cccs1
active: [3] 51.8 µM and 50.9 µM | [4] 40.6 µM and 38.2 µM | [7] 4.23 µM and 4.92 µM
not listed: [2]
inactive: all other assays above

Oc1ccc(Cc2ccccc2O)cc1
active: [4] 3.97 µM | [7] 33600 nM
inactive: [1] | [3] | [4] | [10] | [5] | [6] | [7] | [8] | [9]

COc1cc(OC)nc(NC(=O)NS(=O)(=O)Nc2ccccc2C(=O)N(C)C)n1
not listed: [2] | [7]
inactive: all other assays above

CN(Cc1cnc2nc(N)nc(N)c2n1)c1ccc(C(=O)N[C@@H](CCC(=O)O)C(=O)O)cc1
active: [8] 2.65 µM
inactive: [1] | [2] | [3] | [4] | [5] | [6] | [8] | [9]

OCC(F)(F)C(F)(F)C(F)(F)C(F)(F)C(F)(F)C(F)(F)C(F)(F)C(F)(F)C(F)(F)C(F)(F)C(F)(F)F
not listed: [10]
inactive: all other assays above

O=S(=O)(O)C(F)(F)C(F)(F)C(F)(F)C(F)(F)C(F)(F)C(F)(F)C(F)(F)C(F)(F)C(F)(F)C(F)(F)F
active: [4] 3.55 µM and 2.65 µM | [7] 1.46 µM and 1.89 µM | [9] 8.49 µM and 8.79 µM
not listed: [2]
inactive: all other assays above

O=C1NS(=O)(=O)c2ccccc21
active: [4] 0.15 µM
inactive: [1] | [3] | [4] | [10] | [5] | [6] | [7] | [8] | [9]

O=P(O)(O)CCC(F)(F)C(F)(F)C(F)(F)C(F)(F)C(F)(F)C(F)(F)F
not listed: [7]
inactive: all other assays above

O=C(NO)c1ccccc1
not listed: [2] | [7]
inactive: all other assays above
